High-throughput results from PubChem.
FAS-TE inh – FAS thioesterase (human) inhibition | inhibition, % at 15 µM | recombinant FAS-TE, OMFH fluorogenic substrate, fluorescence endpoint | 0.67% of 360,000 active | AID 602261;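 active means compounds whose normalised, plate-corrected inhibition of enzyme fluorescence in the single-dose primary screen is 50% or more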;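 further: 0% = DMSO with enzyme and 100% = substrate without enzyme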
rCAG binder – molecules binding r(CAG) RNA repeats; r(CAG) RNA repeat, TO-PRO-1 dye displacement fluorescence; inhibition, % at 3 µM; 1.3% of 370,000 active; AID 651821;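 active means inhibition above the plate cutoff, the mean of all test compounds on that plate plus 3 SD, cut at about 35% in these data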;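 further: 0% = DMSO alone and 100% = 100 µM mitoxantrone as full dye displacement; higher means more dye released from RNA so lower well fluorescence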
NadD inh – blocks S. aureus nicotinate mononucleotide adenylyltransferase; purified NadD enzyme, colorimetric absorbance read-out; inhibition, % at 20 µM; 0.78% of 360,000 active; in the data active means inhibition above about 26%
GRIN3A LBD mod – NR3A (human) ligand-binding domain modulation | Tm shift relative to glycine control, % at 25 µM | 2.5% of 340,000 active | NR3A LBD differential scanning fluorimetry, Tm shift; 0% = protein alone, 100% = glycine-bound protein;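 active means melting temperature shift of at least 10% of the positive control shift, at one fixed dose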
The depositor's hits bear a star; / = no result shown. Most compounds without a hit are left out; they make up all but 4.3% or so of the library.

SMILES | FAS-TE inh | rCAG binder | NadD inh | GRIN3A LBD mod
Cc1ccc(S(=O)(=O)Nc2ccccc2O)cc1 | / | 1 | / | /
O=C1CSC(=S)N1c1ccc(F)c(Cl)c1 | -2 | -5 | -3 | 1
Oc1ccccc1C=NN=Cc1ccccc1Cl | 20 | 1 | 5 | 13*
O=C(NCc1ccco1)Nc1cccc([N+](=O)[O-])c1 | 19 | -1 | -9 | 19*
S=C(NCc1ccc(Cl)cc1Cl)Nc1ccccc1 | 12 | 1 | 0 | 13*
Cc1ccc2nc(-c3sc4nc(C)ccc4c3N)[nH]c2c1 | 4 | 15 | 11 | 25*
CC(=O)Nc1ccc(/C=C/c2ccc3cccc([N+](=O)[O-])c3n2)cc1 | 15 | 20 | -6 | 26*
O=C(NCc1ccc2c(c1)OCO2)C(=O)NCC1OCCCN1S(=O)(=O)c1cc(F)ccc1F (centres undefined) | -1 | 0 | -2 | 13*
Nc1ccccc1N=c1ssnc1Cl | -5 | 5 | 3 | -1
O=C(Nc1cccc(Br)c1)OC1CC2CC1[C@H]1CCCCN1C2 (some centres undefined) | / | 13 | / | /
C[C@H](c1ccccc1)N1C[C@@H](COCc2ccccc2)Oc2cccc(F)c2S1(=O)=O | / | 0 | / | /
Cc1ccc(SC(C)C(=O)N2CCCC2)cc1 (centres undefined) | -11 | -1 | -1 | 12*
C=CCN1C(=O)[C@H](CC(=O)NCc2cccc(C(F)(F)F)c2)[C@@]2(C(=O)OCC)CCCC=C12 | / | 3 | / | /
CN(Cc1ccco1)S(=O)(=O)c1ccc2c(c1)CCN2C(=O)CC(C)(C)C | / | 5 | / | /
C=CCOC(=O)N[C@H](c1cccc(OC)c1)[C@H](C)/C=C/CC(=O)OC | / | 2 | / | /
Cc1ccc(NC(=O)Nc2nnc(Cc3ccc([N+](=O)[O-])cc3)s2)cc1 | 3 | 11 | 6 | 22*
O=C(N/C=C/c1ccccc1)Nc1ccc(Cl)cc1 | 2 | 8 | -2 | 11*
COc1ccc2nc(N/C(N)=N/C(=S)Nc3ccccc3)nc(C)c2c1 | 16 | 23 | 9 | 19*
NC(=O)c1ncn2c(=O)n(CCCl)nnc12 | / | 1 | / | /
O=C(NCCC1=CCCCC1)c1ccc([N+](=O)[O-])cc1 | 40 | -1 | -4 | -1
COc1ccc2nc(C)cc(SCC(=O)N/N=C/c3ccc(O)cc3O)c2c1 | -5 | 23 | 13 | 25*
CN1CCN(c2oc(-c3ccccc3F)nc2S(=O)(=O)c2ccc(Cl)cc2)CC1 | 8 | / | -10 | 10*
C/C(=N\NC(=O)C1(C)CC1(Br)Br)c1cccc(NC(=O)c2ccc(C)o2)c1 (centres undefined) | 9 | -3 | 2 | 11*
CC1CN(S(=O)(=O)c2csc(C(=O)Nc3ccccc3)c2)CC(C)O1 (centres undefined) | 6 | -1 | -5 | 16*
COC(=O)c1cc2c(c3c4ccccc4n(S(=O)(=O)c4cccc(C)c4)c13)C(=O)N(Cc1ccccc1OC)C2 | / | 17 | / | /
SMILES | FAS-TE inh | rCAG binder | NadD inh | GRIN3A LBD mod
Nc1nc(Nc2cccc(F)c2)nc2ccccc12 | 1 | 4 | -5 | 26*
C[C@H](CO)N1C[C@H](C)[C@@H](CN(C)C(=O)Nc2ccccc2)Oc2c(NC(=O)NC3CCCCC3)cccc2C1=O | 22 | 5 | 0 | -2
COC(=O)[C@@]12CCCCC=C1N(CCc1ccc(Cl)cc1)C(=O)[C@H]2CC(=O)NCCC(C)C | / | 3 | / | /
Cc1nc2c(-c3ccc(F)cc3)cnn2c(N)c1-c1ccc(F)cc1 | 26 | 0 | -3 | 8
COc1ccc(Oc2c(C)nc(SCC(=O)c3ccc(Cl)cc3)[nH]c2=O)cc1 | 8 | 26 | 9 | -4
COc1cc(/C=C2/C(=N)N3C(c4ccccc4)=CSC3=NC2=O)ccc1OCC(=O)O | -6 | 28 | 4 | 0
COc1ccc(N2CCN(Cc3nc4scc(-c5cccs5)c4c(=O)[nH]3)CC2)cc1 | 8 | 3 | 3 | 0
CS(=O)(=O)c1ccc(OC[C@@H](O)CN2CCC(C(O)(c3ccccc3)c3ccccc3)CC2)cc1 | / | -2 | / | /
Fc1ccc2cc(-c3ccsc3)ncc2c1 | 12 | 2 | -1 | 35*
COc1ccc(-c2cc(=O)c3c(OC)c(OC)c(OC)c(OC)c3o2)cc1OC | -4 | 6 | 0 | -2
COc1ccccc1CNC(=O)COC(=O)c1cc(S(=O)(=O)N2CCOCC2)ccc1Cl | -1 | -6 | 2 | 0
CCOC(=O)/C(=C\c1cn(C)c2ccccc12)[N+](=O)[O-] | -7 | 3 | -3 | 34*
